# Laboratory results taken from PubChem BioAssay.
# Where “and” joins values, the source holds several entries; their conditions need not be identical. Equal values may be shown once. Calls of active or inactive are those of the source.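 How the source made its calls, unless noted: active means compounds whose cell count with miR-34 switched on is under 0.7 times the count with it off; inactive means the rest.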
# Key:
# [1] = Wnt pathway potentiators raising nuclear beta-catenin – imaging, WNT3A-conditioned medium, mouse C2C12, NPC library, primary screen (AID 1117326; in the data active means nuclear beta-catenin stimulation mostly above about 4.2%, no sharp cut-off; inactive means mostly below about 10%); settings: stronger effect = higher value
# [2] = stimulators of insulin release from INS-1E, primary screen, cell-based, 5 mM glucose, NPC library (AID 1117329;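 active means compound raises insulin release from rat beta cells at 5 mM glucose, no numeric limit stated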); settings: rat INS-1E insulin secretion, at 10 µM, stronger effect = higher value
# [3] = growth inhibition of GSK3B-pretreated HCT116 cells – cell-based, CellTiter-Glo, 0.2 to 20 µM (AID 1117336;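 active means compounds lowering colon cancer cell viability after pretreatment blocking the GSK3B kinase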); settings: HCT116 viability after GSK3B inhibitor, at 20 µM, stronger effect = higher value
# [4] = inhibition of endothelial tube formation, primary screen, imaging, VEGF stimulated, CD31 staining, tube area, NPC library (AID 1117340;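 active means compound that reduces growth-factor-driven endothelial tube area in a mixed cell culture, no cutoff stated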); settings: VEGF-stimulated ADSC/ECFC co-culture, at 10 µM, stronger effect = higher value
# [5] = GLP1 release stimulators, primary, NCI-H716, NPC library (AID 1117341;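 active means compound raises GLP1 secretion from the human gut endocrine cells, with no numeric limit stated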); settings: NCI-H716 cells, at 10 µM, stronger effect = higher value
# [6] = HCT116 colon cancer cell growth inhibition, primary screen, CellTiter-Glo luminescence, NPC library (AID 1117342;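 active means compounds that lower survival of HCT116 colon cancer cells in the luminescence readout, no numeric limit stated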); settings: at 20 µM (top of the series)
# [7] = reduced SW480 viability measured with CellTiter-Glo, NPC library, primary (AID 1117343;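 active means compounds that lower viability of the colon cancer cells in the luminescence readout, with no numeric limit stated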); settings: CellTiter-Glo luminescence; at 20 µM (top of the series)
# [8] = NPC library primary testing for decreased DLD-1 cell viability via CellTiter-Glo (AID 1117346;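 active means compounds that lower survival of DLD-1 colon cancer cells in the luminescence readout, no cutoff given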); settings: DLD-1 viability, CellTiter-Glo luminescence; at 20 µM (top of the series)
# [9] = biological target: 6-phosphogluconate dehydrogenase, decarboxylating (Homo sapiens) (UniProt P52209); assay: inhibition of human phosphogluconate dehydrogenase – biochemical, recombinant enzyme, NADPH absorbance, primary screen (AID 1159550;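 active means at least 20% inhibition of 6-phosphogluconate dehydrogenase activity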); settings: recombinant 6PGD, NADPH absorbance 341 nm; at 10 µM; stronger effect = higher value
# 6-phosphogluconate dehydrogenase, decarboxylating (Homo sapiens), sequence (P52209 whole entry, looked up): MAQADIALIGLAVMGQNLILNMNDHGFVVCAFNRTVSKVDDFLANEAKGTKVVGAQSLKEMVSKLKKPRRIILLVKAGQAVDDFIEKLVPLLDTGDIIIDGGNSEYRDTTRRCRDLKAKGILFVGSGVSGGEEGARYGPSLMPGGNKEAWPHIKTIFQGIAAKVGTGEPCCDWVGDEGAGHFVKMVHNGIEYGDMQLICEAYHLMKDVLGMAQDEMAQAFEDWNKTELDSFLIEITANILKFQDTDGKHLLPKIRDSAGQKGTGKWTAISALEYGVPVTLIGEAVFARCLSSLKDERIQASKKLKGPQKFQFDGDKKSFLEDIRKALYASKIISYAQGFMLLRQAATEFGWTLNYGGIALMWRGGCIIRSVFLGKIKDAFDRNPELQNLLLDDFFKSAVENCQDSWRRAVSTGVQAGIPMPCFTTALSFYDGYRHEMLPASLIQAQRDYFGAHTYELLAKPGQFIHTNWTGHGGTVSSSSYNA
# [10] = system: Aerobactin synthetase IucA (Klebsiella pneumoniae hvKP1); assay: IucA enzyme inhibition, primary screen, biochemical, Spectrum library (AID 1346200; call rule not given here;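 further: 100% = wells without compound and 0% = wells lacking enzyme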); settings: malachite green pyrophosphate, A620, at 8 µM, stronger effect = lower value
# [11] = biological target: NAD(+) hydrolase SARM1 (Homo sapiens) (UniProt Q6SZW1); assay: blocking NAD cleavage by SARM1 SAM-TIR – cell lysate, NAD-Glo luminescence (AID 1508614;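 active means compound whose remaining NAD level is above about 45 nM, limit read from the data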); settings: SAM-TIR HEK293T lysate NADase, at 1 µM, stronger effect = higher value
# NAD(+) hydrolase SARM1 (Homo sapiens), sequence (Q6SZW1 whole entry, looked up, the tested form may be a part): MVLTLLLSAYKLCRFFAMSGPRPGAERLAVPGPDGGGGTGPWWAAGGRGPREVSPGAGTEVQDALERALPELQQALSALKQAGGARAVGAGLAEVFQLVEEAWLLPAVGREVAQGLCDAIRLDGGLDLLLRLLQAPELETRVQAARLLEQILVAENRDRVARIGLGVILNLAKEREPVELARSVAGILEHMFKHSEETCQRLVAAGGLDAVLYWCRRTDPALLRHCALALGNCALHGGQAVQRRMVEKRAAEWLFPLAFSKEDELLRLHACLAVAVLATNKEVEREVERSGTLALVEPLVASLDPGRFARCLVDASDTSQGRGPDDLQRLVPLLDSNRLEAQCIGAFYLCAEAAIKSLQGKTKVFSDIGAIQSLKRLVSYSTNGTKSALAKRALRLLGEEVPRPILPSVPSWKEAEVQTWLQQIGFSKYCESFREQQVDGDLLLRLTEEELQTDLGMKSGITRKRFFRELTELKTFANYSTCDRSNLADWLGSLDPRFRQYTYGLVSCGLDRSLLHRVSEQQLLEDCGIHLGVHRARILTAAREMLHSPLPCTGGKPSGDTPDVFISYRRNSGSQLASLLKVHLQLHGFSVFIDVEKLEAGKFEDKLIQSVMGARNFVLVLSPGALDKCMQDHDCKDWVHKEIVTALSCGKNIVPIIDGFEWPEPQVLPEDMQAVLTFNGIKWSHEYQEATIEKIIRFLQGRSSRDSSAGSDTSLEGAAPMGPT
# [12] = biological target: Mitogen-activated protein kinase 7 (Homo sapiens) (UniProt Q13164); assay: Gal4-ERK5 driven luciferase induction – cell-based, HTS, primary screen (AID 1508626;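 active means luciferase signal above three times the same-plate solvent-only control wells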;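 further: luciferase driven by Gal4-ERK5 fusion binding five Gal4 sites before minimal TATA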); settings: HeLa Gal4-ERK5 transactivation, 18 h, at 5 µM, stronger effect = higher value
# Mitogen-activated protein kinase 7 (Homo sapiens), sequence (Q13164 whole entry, looked up, the tested form may be a part): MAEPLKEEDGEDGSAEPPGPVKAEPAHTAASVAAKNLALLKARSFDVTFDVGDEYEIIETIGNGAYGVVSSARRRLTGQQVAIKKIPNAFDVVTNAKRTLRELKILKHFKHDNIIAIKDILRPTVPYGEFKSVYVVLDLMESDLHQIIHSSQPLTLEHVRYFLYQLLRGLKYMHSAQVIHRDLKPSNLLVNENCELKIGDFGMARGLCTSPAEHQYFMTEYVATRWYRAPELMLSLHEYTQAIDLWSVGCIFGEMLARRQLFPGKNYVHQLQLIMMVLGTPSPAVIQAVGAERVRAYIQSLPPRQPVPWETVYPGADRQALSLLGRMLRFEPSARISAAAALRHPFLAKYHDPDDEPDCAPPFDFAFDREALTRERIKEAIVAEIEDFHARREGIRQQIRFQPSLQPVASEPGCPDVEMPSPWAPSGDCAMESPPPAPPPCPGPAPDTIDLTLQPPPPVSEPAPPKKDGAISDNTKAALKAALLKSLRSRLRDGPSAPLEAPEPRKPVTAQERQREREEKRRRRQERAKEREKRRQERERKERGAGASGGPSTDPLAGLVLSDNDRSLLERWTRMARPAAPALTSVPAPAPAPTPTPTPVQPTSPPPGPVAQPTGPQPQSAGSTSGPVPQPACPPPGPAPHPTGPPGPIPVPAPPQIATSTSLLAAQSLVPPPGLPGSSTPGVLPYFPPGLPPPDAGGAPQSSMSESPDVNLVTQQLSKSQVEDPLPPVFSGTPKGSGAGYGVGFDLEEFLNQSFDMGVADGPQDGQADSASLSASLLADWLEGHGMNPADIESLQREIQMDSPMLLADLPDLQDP
# [13] = yeast 75Q aggregation reduction – 75Q-TubU reporter (AID 1593); settings: Yeast 75Q polyglutamine aggregation reporter
# [14] = blockers of cytochrome c efflux from mitochondria – biochemical, purified mitochondria (AID 1603); settings: stronger effect = lower value;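 further: mouse liver mitochondria challenged with calcium chloride; signal normalized to the plate average as 100%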
# [15] = polyglutamine aggregate formation blockers (AID 1604); settings: polyglutamine-induced protein aggregation inhibition assay; stronger effect = higher value; tested at 2.5 µM
# [16] = P. berghei load reduction in hepatocytes – cell-based, HepG2, luciferase luminescence, HepG2 viability, primary screen (AID 624349; in the data active means parasite load remaining mostly below about 12%, no sharp cut-off; inactive means mostly above about 10%;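 further: 100% = mean of DMSO negative control wells on the same plate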); settings: P. berghei liver stage in HepG2, luciferase luminescence, concentration not given here; parasite load remaining: stronger effect = lower value; viability: measured here: HepG2 viability without parasites
# [17] = EMT-state selective cytotoxicity in co-culture – imaging, PC-3E GFP, TEM4-18 mCherry, primary screen (AID 1345086;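 active means compounds killing one labelled cell type while sparing the other, by normalised counts and ratio limits, not self-fluorescent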;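 on all read-outs here: cells exposed to compound for 72 h before imaging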;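 on red/green cell ratio (normalised): normalised mesenchymal count divided by normalised epithelial count so high means epithelial killing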); settings: PC-3E GFP / TEM4-18 mCherry co-culture, imaging cell counts, at 1 µM; for red/green cell ratio (normalised): actives lie on both sides
# [18] = viability loss with induced miR-34 in A549 – imaging, A549 dox-inducible miR-34, nuclei and caspase counts, primary screen (AID 1347080); settings: A549 miR-34 inducible, Hoechst nuclei count, 48 h
# [19] = MELAS cybrid and Rieske KO viability enhancers – cell-based, MELAS cybrids, Rieske KO mouse fibroblasts, CellTiter-Glo, primary screen (AID 1508586;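 active means mean z-score across replicates of 1.96 or higher in either the MELAS or the Rieske mutant cell line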;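 further: z relative to plate mean and SD of compound and empty wells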); settings: low glucose
# [20] = galactose survival enhancers in mitochondrial complex I cybrids – cell-based, galactose medium, ATP luminescence, primary screen (AID 1645843;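 active means z-score of at least 1.8 in each of two replicates, scored against plate mean and spread of sample wells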;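 further: positive z means more ATP and so rescue of galactose-driven cybrid death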); settings: complex I mutant cybrid cells, 72 h, stronger effect = higher value
# [21] = measured here: epithelial PC-3E GFP cell survival
# [22] = measured here: mesenchymal TEM4-18 mCherry cell survival
# [23] = measured here: relative caspase fold change +Dox/-Dox
# [24] = measured here: total cells with miR-34 induction, stronger effect = lower value
# [25] = measured here: total cells without miR-34 induction
# [26] = MELAS cybrid survival, CellTiter-Glo 48 h, stronger effect = higher value
# [27] = Rieske KO mouse fibroblast survival, CellTiter-Glo 72 h
smiles,measurement,setting,value
CCCCCCCCC(=O)NCc1ccc(O)c(OC)c1,nuclear beta-catenin stimulation,[1]; at 10 µM,2.1% (inactive)
same,nuclear beta-catenin stimulation,"[1]; stimulation, at 2 µM",1.1%
same,insulin secretion stimulation,[2],-0.6% (inactive)
same,viability decrease,[3],4.5% (inactive)
same,tube area decrease,[4],21.4% (inactive)
same,GLP1 secretion stimulation,[5],4% (inactive)
same,inhibition of viability,[6],1.8% (inactive)
same,viability decrease (inhibition),[7],49.7% (inactive)
same,viability decrease (inhibition),[8],11.7% (inactive)
same,inhibition,[9],-12.3% (inactive)
same,activity remaining,[10],92.7% (inactive)
same,remaining NAD,[11],10 nM (inactive)
same,luciferase signal,[12],52 AU (inactive)
Clc1ccc(C(OCCN2CCCCC2)c2ccccc2)cc1 (stereo not drawn),score,[13],1.14
same,cytochrome c release ratio,[14],1.33
same,inhibition of aggregation,[15],66.7%
same,parasite load remaining,[16],32.6% (inactive) and 77.7% (inactive)
same,viability,[16],91.9% and 79.6%
same,nuclear beta-catenin stimulation,[1]; at 10 µM,3.4% (inactive)
same,nuclear beta-catenin stimulation,"[1]; stimulation, at 2 µM",2.6%
same,insulin secretion stimulation,[2],11.4% (inactive)
same,viability decrease,[3],-162% (inactive)
same,tube area decrease,[4],4.5% (inactive)
same,GLP1 secretion stimulation,[5],7.9% (inactive)
same,inhibition of viability,[6],25.5% (inactive)
same,viability decrease (inhibition),[7],72.3% (active)
same,viability decrease (inhibition),[8],26.4% (inactive)
same,inhibition,[9],14.2% (inactive)
same,red/green cell ratio (normalised),[17],0.83 (inactive)
same,normalised cell number,[17]; [21],1.02
same,normalised cell number,[17]; [22],0.85
same,activity remaining,[10],103% (inactive)
same,fold change,[18]; stronger effect = lower value,0.822 (inactive)
same,fold change,[18]; [23],1.27
same,cell count,[18]; [24],7820
same,cell count,[18]; [25],9510
same,z-score,[19]; [26],-1.82 (inactive)
same,z-score,[19]; [27],-0.41
same,remaining NAD,[11],10 nM (inactive)
same,luciferase signal,[12],180 AU (active)
COc1ccc(Cc2nccc3cc(OC)c(OC)cc23)cc1OC,score,[13],1.48
same,cytochrome c release ratio,[14],1.07
same,inhibition of aggregation,[15],46.4%
same,nuclear beta-catenin stimulation,[1]; at 10 µM,1.4% (inactive)
same,nuclear beta-catenin stimulation,"[1]; stimulation, at 2 µM",-0.3%
same,insulin secretion stimulation,[2],-2.5% (inactive)
same,viability decrease,[3],54.7% (active)
same,tube area decrease,[4],59.3% (active)
same,GLP1 secretion stimulation,[5],2.3% (inactive)
same,inhibition of viability,[6],39.8% (inactive)
same,viability decrease (inhibition),[7],112% (active)
same,viability decrease (inhibition),[8],14.5% (inactive)
same,inhibition,[9],-8.16% (inactive)
same,red/green cell ratio (normalised),[17],0.84 (inactive)
same,normalised cell number,[17]; [21],1
same,normalised cell number,[17]; [22],0.83
same,activity remaining,[10],114% (inactive)
same,fold change,[18]; stronger effect = lower value,1.24 (inactive) and 0.81 (inactive) and 0.838 (inactive)
same,fold change,[18]; [23],0.505 and 1.57 and 3.09
same,cell count,[18]; [24],7270 and 6810 and 7780
same,cell count,[18]; [25],5860 and 8410 and 9280
same,z-score,[19]; [26],0.889 (inactive)
same,z-score,[19]; [27],0.124
same,remaining NAD,[11],10 nM (inactive)
same,luciferase signal,[12],24 AU (inactive)
same,z-score,[20],-1.28 (inactive)
Cc1cc(O)ccc1Cl,score,[13],0.98
same,cytochrome c release ratio,[14],1.22
same,inhibition of aggregation,[15],88%
same,parasite load remaining,[16],125% (inactive) and 54.1% (inactive)
same,viability,[16],73.3% and 86.2%
same,nuclear beta-catenin stimulation,[1]; at 10 µM,0.9% (inactive)
same,nuclear beta-catenin stimulation,"[1]; stimulation, at 2 µM",1.9%
same,insulin secretion stimulation,[2],0.3% (inactive)
same,viability decrease,[3],-17% (inactive)
same,tube area decrease,[4],1.5% (inactive)
same,GLP1 secretion stimulation,[5],0.3% (inactive)
same,inhibition of viability,[6],3.83% (inactive)
same,viability decrease (inhibition),[7],26.8% (inactive)
same,viability decrease (inhibition),[8],-3.4% (inactive)
same,inhibition,[9],3.62% (inactive)
same,red/green cell ratio (normalised),[17],1.21 (inactive)
same,normalised cell number,[17]; [21],1.13
same,normalised cell number,[17]; [22],1.36
same,activity remaining,[10],115% (inactive)
same,fold change,[18]; stronger effect = lower value,0.943 (inactive) and 0.921 (inactive)
same,fold change,[18]; [23],0.551 and 0.785
same,cell count,[18]; [24],8310 and 10900
same,cell count,[18]; [25],8820 and 11800
same,z-score,[19]; [26],-0.196 (inactive)
same,z-score,[19]; [27],-0.163
same,remaining NAD,[11],10 nM (inactive)
same,luciferase signal,[12],32 AU (inactive)
